# Bioassay records from PubChem BioAssay.
# Sampled rows, rich in hits. Any-hit rate of the full collection: about 2.2%.
# VLA-4 inh: inhibition in a human VLA-4 binding assay; P13612; VLA-4 expressing cells, ligand binding flow cytometry; inhibition, % (about 7 µM as worked out from the volumes in the protocol); 330,000 tested, 0.2% active; AID 2557; in the data active = inhibition above about 50%
# Platelet DG rel: modulates dense granule release in human platelets; human platelet-rich plasma, SFLLRN dense granule ATP release, luminescence; inhibition, %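 (compounds screened at 7.5 µM in platelet-rich plasma)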; 300,000 tested, 0.22% active; AID 1663;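 active = mean replicate score, as percent of positive control, at or above 50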
# HIF activator: HIF pathway transcriptional activation | 300,000 tested, 0.32% active | activation, % at 7.5 µM (by protocol) | U2OS HRE-luciferase reporter, luminescence; normalized: DMSO 0%, desferrioxamine 100% | AID 1910;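 active = mean activation of at least 10% of the iron chelator positive control signal, with at least half of replicates also reaching 10%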
# AI-2 QS modul: modulates the Vibrio harveyi AI-2 quorum sensing system; activity change, % at 7.5 µM; 300,000 tested, 0.4% active; Vibrio harveyi JMH597 AI-2 luminescence/OD600 ratio, 9 h; stronger effect = lower value; strain lacks LuxN and CqsS sensors; 0 = neutral-control median; AID 2094; in the data active = activity change below about -75%, passing the limit was not always enough;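 also: luminescence divided by OD600 gain over 9 h not by final OD600 alone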
# CHT block: human CHT choline transport inhibition; Q9GZV3; CHT-expressing cells, membrane potential dye, choline response; stronger effect = lower value; B-score at 10 µM; 310,000 tested, 0.86% active; AID 488975;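 active = B-score over 3 SD under the library average, and starting fluorescence ratio not unusually high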;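 also: choline stimulus applied at its EC90 after an EC20 pre-addition; B-score computed on integrated fluorescence ratio after choline addition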
# Target sequence (Q9GZV3 whole entry, looked up): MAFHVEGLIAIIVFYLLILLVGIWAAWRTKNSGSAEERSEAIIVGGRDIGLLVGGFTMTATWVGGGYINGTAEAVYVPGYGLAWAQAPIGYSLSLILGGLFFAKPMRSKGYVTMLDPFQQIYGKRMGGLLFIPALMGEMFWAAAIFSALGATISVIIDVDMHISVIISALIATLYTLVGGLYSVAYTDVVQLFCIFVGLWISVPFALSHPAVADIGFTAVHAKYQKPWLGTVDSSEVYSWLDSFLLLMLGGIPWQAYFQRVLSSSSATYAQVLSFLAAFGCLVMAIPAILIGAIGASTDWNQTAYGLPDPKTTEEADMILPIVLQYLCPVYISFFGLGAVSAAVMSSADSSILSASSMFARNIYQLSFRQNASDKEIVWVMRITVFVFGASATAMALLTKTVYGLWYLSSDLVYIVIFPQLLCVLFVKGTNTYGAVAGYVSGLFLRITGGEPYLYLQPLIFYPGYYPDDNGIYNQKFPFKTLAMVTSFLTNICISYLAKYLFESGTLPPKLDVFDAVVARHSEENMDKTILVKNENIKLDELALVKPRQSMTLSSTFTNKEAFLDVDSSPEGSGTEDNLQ
# CHT PAM: allosteric activators of human choline transporter CHT; Q9GZV3; CHT-expressing cells, membrane potential dye, choline EC20; stronger effect = higher value; LV-AA mutant CHT in HEK293 cells; 310,000 tested, 0.49% active; B-score at 10 µM;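 active = initial fluorescence not abnormally high and integrated response B-score, plate-corrected, over 3 SD above library mean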
# CHT inh conf: confirmation of human choline transporter CHT inhibitors; shares compounds with CHT block; CHT-expressing cells, choline membrane potential dye; LV-to-AA substituted CHT, HEK293 cells; CHT activity remaining % of control (stronger effect = lower value), % at 10 µM; 2,400 tested, 70% active;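 active = choline transporter activity left, mean of duplicates at 10 µM, below buffer-only control mean minus 3 SD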;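 also: depolarization triggered by choline at its EC90 following an EC20 pre-addition; 0% = hemicholinium-3 full block and 100% = buffer-only control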
# HEK293 MPD ctr: counter-screen for CHT inhibitors: effect in parental HEK293 cells | shares compounds with CHT block | 2,400 tested, 4% active | membrane potential ratio readout (active if shifted either direction beyond buffer ±3SD; no single direction) at 10 µM | membrane potential dye, choline response; active = decrease or increase beyond buffer ±3SD;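 also: parental cells lack the transporter so any hit is non-specific; ratio is peak minus trough fluorescence over baseline after EC90 choline challenge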
# Numbers without * were called inactive; i = inactive; u = inconclusive; x = no result given.
SMILES,VLA-4 inh,Platelet DG rel,HIF activator,AI-2 QS modul,CHT block,CHT PAM,CHT inh conf,HEK293 MPD ctr
COc1ccc(CCc2nnc(CCC(=O)NCc3cc(C(C)C)no3)o2)cc1,-5,1,1,11,i,i,x,x
Cn1c(-c2sccc2OCc2ccc(Cl)cc2Cl)n[nH]c1=S,-2,3,0,74,-5.6*,i,i,i
COc1ccccc1C(=O)NC1CCN(C(=S)NCCc2ccccc2)CC1,4,0,0,5,-6.3*,i,50%*,i
Cc1nnc(SCC(=O)c2ccccc2)n1Cc1ccccc1,-10,-3,0,1,-5.3*,i,47%*,-8.6*
Cc1cccc(C(=O)NNC(=S)NC(=O)c2cccs2)c1,-15,2,-1,-46,-7.5*,i,29%*,i
CCOC(=O)c1cccc(NC(=O)CSc2nnc(C)n2Cc2ccccc2)c1,-2,-6,0,48,-6.9*,i,66%*,i
Cc1ccc(NC(=O)CNC(=O)c2cccc(Cl)c2)nc1,-2,-31,1,2,-6.2*,i,26%*,i
O=C(CN1C(=O)c2ccccc2C1=O)Nc1ccc(Cl)cn1,4,4,-1,-57,-5.1*,i,i,i
CC(=O)c1cccc(OCC(=O)N(Cc2ccco2)c2c(N)n(Cc3ccccc3)c(=O)[nH]c2=O)c1,12,x,x,x,x,x,x,x
CCC1CCCN1Cn1cnc2c([nH]c3ccccc32)c1=O (stereo not drawn),4,-14,0,9,i,i,x,x
COc1cc(OC)c2c(-c3ccccc3)cc(=O)oc2c1C(CCN1CCCC(C)C1)c1ccc(N(C)C)cc1 (stereo not drawn),-5,1,-2,3,-6*,i,54%*,i
O=C(NCCCN1CCCC1=O)c1cccc(S(=O)(=O)N2CCCCC2)c1,-14,x,x,x,x,x,x,x
CCn1cc(/C=C(\NC(=O)c2ccccc2F)C(=O)NCCCn2ccnc2)c2ccccc21,3,-5,-1,-10,-7.2*,i,28%*,i
Cc1ccc(NC(=S)Nc2ccc3nc(-c4ccccn4)c(-c4ccccn4)nc3c2)cc1C,14,x,x,x,-5.3*,i,60%*,i
C(=N\n1c2ccccc2c2ccccc21)/c1ccccc1,3,-3,1,6,i,i,x,x
CC(=O)c1cc(F)ccc1OCC(=O)Nc1ccc2c(c1)OCO2,17,x,x,x,x,x,x,x
COc1ccccc1CNC(=O)[C@@H]1CCCN1S(=O)(=O)c1ccccc1F,-5,4,0,21,i,i,x,x
O=C(Cc1ccccc1)Nc1ccc(S(=O)(=O)N2CCCC2)cc1,x,4,-1,-60,x,x,x,x
Cc1cc(C)cc(OC(C)C(=O)Nc2ccc(S(=O)(=O)Nc3cc(C)nc(C)n3)cc2)c1 (stereo not drawn),6,-9,1,13,-6*,i,40%*,i
CCN(CC)S(=O)(=O)c1ccc(/C=C/C(=O)NC2CCCCC2)cc1,20,1,0,71,-7.1*,i,46%*,i
O=C(CCCc1nc2ccccc2s1)Nc1ccc(N2CCOCC2)cc1,-7,-7,0,1,-6.7*,i,i,i
CCc1ccc(OCc2n[nH]c(=S)n2Cc2ccccc2)cc1,1,-3,1,24,-6.5*,i,68%*,i
CC1CCCC(C)N1CCCNC(=O)c1ccc2c(c1)NC(=O)c1ccccc1S2 (stereo not drawn),18,-4,0,9,-5.2*,i,40%*,i
CCOC(=O)N(Cc1ccccc1)Cc1ccc(C(=O)N[C@@H](Cc2ccccc2)C(=O)O)cc1,16,-2,0,21,i,i,x,x
O=S(=O)(Nc1nc2ccccc2nc1NCC1CCCO1)c1cc(Cl)ccc1Cl (stereo not drawn),5,4,0,14,-5.6*,i,45%*,i
SMILES,VLA-4 inh,Platelet DG rel,HIF activator,AI-2 QS modul,CHT block,CHT PAM,CHT inh conf,HEK293 MPD ctr
CN1CCN(S(=O)(=O)c2cccc(C(=O)Nc3ccc(Br)cc3Br)c2)CC1,8,-5,1,20,-10*,i,8.7%*,i
CC1(C)OC(C(O)(c2ccccc2)c2ccccc2)[C@@H](C(O)(c2ccccc2)c2ccccc2)O1 (stereo partly drawn),1,2,0,19,i,i,x,x
Cc1csc(NC(=O)c2ccccc2O)n1,10,5,1,48,i,i,x,x
O=C(CN(Cc1ccc(F)cc1)C(=O)c1csnn1)NC1CCCC1,-26,-8,1,x,i,i,x,x
Cc1c(NC(=O)c2ccc(S(=O)(=O)Nc3ccccc3F)cc2)c(=O)n(-c2ccccc2)n1C,0,x,x,x,x,x,x,x
CC(=O)/C=C(/C)NC(Cc1c[nH]c2ccccc12)C(=O)O (stereo not drawn),-8,-2,0,-2,i,i,x,x
CN1/C(=C\C=Nc2cc(S(=O)(=O)N3CCOCC3)ccc2N2CCOCC2)C(C)(C)c2ccccc21,9,0,0,9,i,i,21%*,i
O=C(Cn1nnc(-c2ccccc2)n1)NNC(=O)c1ccccc1,10,-3,0,3,i,i,x,x
CC1CCC(NC(=O)c2cccc(S(=O)(=O)NCc3ccccc3)c2)CC1 (stereo not drawn),6,0,1,25,-15*,i,36%*,i
CC(NC(=O)c1cccc(S(=O)(=O)N2CCN(C)CC2)c1)C1CC2CCC1C2 (stereo not drawn),6,-3,0,-5,-5.4*,i,23%*,i
Cc1ccc2c(COC(=O)c3c(C)noc3C)cc(=O)oc2c1,10,10,0,8,-5.9*,i,i,i
COc1cccc(OCc2cc(C(=O)NCCc3cccc(C)n3)no2)c1,7,-3,0,20,i,i,x,x
Cc1[nH]n(-c2ccccc2)c(=O)c1N=Nc1ccc2c(c1)OCCO2,3,-7,u,5,i,i,x,x
